Shown are actives, neighbours in structure and some others; about 10% of the full set was active somewhere.
CtBP-E1A blk: qHTS Assay for Inhibitors of the CtBP/E1A Interaction; CtBP / adenovirus E1A interaction (AlphaScreen); AlphaScreen GST-E1A/His-CtBP binding, 1536-well; active compounds read low; activity change, % (test concentration not listed); 0.49% of 340,000 active; AID 651724, 2012; in the data active means activity change below about -65%; inconclusive means mostly about -30% to -63%; further: on the % scale 0 is the no-effect control and ±100 the full control effect
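AlphaScreen with 125 nM GST-E1A and 125 nM His-CtBP (5X stocks) in Tris pH 8.0, 300 mM NaCl, BSA, Tween 20, TCEP. Compounds preincubated 2 h at 37 deg C, then glutathione donor/nickel acceptor beads added for 1 h at 37 deg C in dark.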
Six1-Eya2 inh: qHTS Assay for Inhibitors of the Six1/Eya2 Interaction. Homeobox protein SIX1 (Homo sapiens) + Protein phosphatase EYA2 (Homo sapiens), …. AlphaScreen GST-Six1/His-Eya2 binding, biochemical; active compounds read low. 0.56% of 360,000 active. activity change, % (test concentration not listed); in the data active means activity change below about -65%; inconclusive means mostly about -30% to -63%; further: on the % scale 0 is the no-effect control and ±100 the full control effect
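Six1/Eya2 binding was read as AlphaScreen signal after compounds were pinned into GST-Six1 plus His-tagged Eya2 (5X stock 250/500 nM) in pH 8.0 Tris/NaCl/TCEP buffer, beads added, then incubated 1 h, 37 C, dark.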
G9a block: qHTS Assay for Inhibitors of Histone Lysine Methyltransferase G9a; G9a H3K9 monomethylation, AlphaScreen, 2 h; Potency, µM (series often up to 102 µM), without a hit: top-dose activity, negative = inhibition, actives largely listed as inhibitors; 8.8% of 350,000 active; AID 504332, 2011; further: potency means the concentration at half of the fitted maximal effect; on the % scale 0 is the no-effect control and ±100 the full control effect; nearly all actives have a fitted effect of over 75% in size
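Methyltransferase reactions run at room temperature for 2 h (20 nM enzyme, 500 nM biotin-H3K9 peptide, 20 uM SAM) after a 15 min compound preincubation; product detected by AlphaScreen beads and anti-H3K9me1 antibody.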
BAZ2B inh: qHTS Assay for Inhibitors of BAZ2B. AlphaScreen BAZ2B-H3K14Ac peptide displacement. Potency, µM (titrated, usually from 114 µM), for the others: at the highest dose activity change, negative = inhibition, hits mostly inhibitors. 4.4% of 360,000 active. AID 504333, 2011; further: potency means the concentration at half of the fitted maximal effect; on the % scale 0 is the no-effect control and ±100 the full control effect; nearly all actives have a fitted effect of over 60% in size
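Multi-concentration screen (max 110 uM) measuring displacement of acetylated histone H3 peptide from BAZ2B by AlphaScreen, using 50 nM protein, 50 nM peptide and 10 ug/mL streptavidin donor plus Ni-chelate acceptor beads.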
JMJD2A Tudor: qHTS Assay for Inhibitors of JMJD2A-Tudor Domain. AID 504339, 2011. AlphaScreen JMJD2A-Tudor / H3K4me3 peptide binding. Potency, µM (series often up to 114 µM), for inactives: at the highest dose activity change, negative = inhibition, most hits filed as inhibitors. Lysine-specific demethylase 4A (Homo sapiens), O75164. 4.4% of 390,000 active; further: potency means the concentration at half of the fitted maximal effect; on the % scale 0 is the no-effect control and ±100 the full control effect; nearly all actives have a fitted effect of over 50% in size
HP1b binding inh: HTS for Inhibitors of HP1-beta Chromodomain Interactions with Methylated Histone Tails; Chromobox protein homolog 1 (Homo sapiens), P83916; AlphaScreen HP1-beta / biotin-H3K9me3 peptide binding; Potency, µM (series often up to 114 µM), without a hit: top-dose activity change, negative = inhibition, actives largely listed as inhibitors; 0.56% of 390,000 active; AID 540317, 2011; further: potency means the concentration at half of the fitted maximal effect; nearly all actives have a fitted effect of over 70% in size
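AlphaScreen: HP1-beta (50 nM) preformed 30 min with biotin-H3(1-18)K9me3 peptide (50 nM) in PBS pH 7.4, 0.01% Tween-20. Compound added for 30 min at RT, then streptavidin donor/nickel chelate acceptor beads (10 ug/mL) for 30 min.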
An asterisk follows results filed as active; [ ] = another dose, or the depositor's remark. Unless noted, the call rests on the fitted dose curve; in most records, active means well fitted inhibition curve with a large enough effect; inconclusive means small, poorly fitted or top-dose-only effect; inactive means no such curve, though single readings can be large or run the other way.

Screening CCC1CCCCN1C(=O)COc1ccccc1NC(C)=O (centres undefined) returned CtBP-E1A blk 10, Six1-Eya2 inh 3, G9a block 45µM*, BAZ2B inh -16%, JMJD2A Tudor -12% and HP1b binding inh 14%.
Screening Cn1c(=O)c2c(nc(NCCCO)n2Cc2cccc(C(F)(F)F)c2)n(C)c1=O returned CtBP-E1A blk 1, Six1-Eya2 inh 3, G9a block 34%[12.7 µM], BAZ2B inh 10%, JMJD2A Tudor -29% and HP1b binding inh 18%.
Screening Cc1cccc(OCCCCNCc2ccccc2)c1 returned Six1-Eya2 inh 5, G9a block 13µM*, BAZ2B inh 50µM*, JMJD2A Tudor -11%[11.4 µM] and HP1b binding inh inconclusive.
`O=C(Cn1c(=O)nc(-c2ccccc2)c2cc(Cl)ccc21)NCc1ccccc1` gave G9a block 24%[59 µM], BAZ2B inh -3%, JMJD2A Tudor -3% and HP1b binding inh 10%.
Screening O=C1NC(=S)NC(=O)C1=Cc1ccccc1C(=O)O returned CtBP-E1A blk 2, Six1-Eya2 inh -8, JMJD2A Tudor 25µM* and HP1b binding inh -20%.
For N#CCCn1cc(C(=O)Nc2ccc(C(=O)O)cc2)c(-c2cccs2)n1 the results were Six1-Eya2 inh 0, G9a block 11%[59 µM], BAZ2B inh -6%, JMJD2A Tudor 16µM* and HP1b binding inh 18%.
`Cc1ccc(C(=O)CSc2ncnc3ccccc23)o1` gave CtBP-E1A blk 3, Six1-Eya2 inh -5, G9a block 25µM*, BAZ2B inh -20%, JMJD2A Tudor -4% and HP1b binding inh -2%.
Screening COc1ccccc1CNC(=O)Cn1c(=O)oc2ccccc21 returned G9a block 5%[59 µM], BAZ2B inh 0%, JMJD2A Tudor -15% and HP1b binding inh 14%.
Screening O=C(CCCN1C(=O)/C(=C\c2cccs2)SC1=S)Nc1ccc(O)cc1C(=O)O returned Six1-Eya2 inh -10, G9a block inconclusive, BAZ2B inh inconclusive, JMJD2A Tudor 12% and HP1b binding inh 46%.
Cc1c(C)n(CCCN(C)C)c2ncnc(NCc3ccccc3)c12 was read as CtBP-E1A blk -14, Six1-Eya2 inh -7, G9a block 79µM*, BAZ2B inh -21%, JMJD2A Tudor inconclusive and HP1b binding inh -8%.
`COc1ccc(NCc2cc3cc4c(cc3n(CC(=O)Nc3ccccc3)c2=O)OCO4)cc1` gave G9a block inconclusive, BAZ2B inh -35%, JMJD2A Tudor -34% and HP1b binding inh 14%.
For COc1ccccc1NC(=O)C(Cc1ccccc1)NS(=O)(=O)c1ccc2c(c1)c(=O)n(C)c(=O)n2C (centres undefined) the results were G9a block inconclusive, BAZ2B inh -5%, JMJD2A Tudor -10% and HP1b binding inh 48%.
For COc1ccc(CNC(=O)CSc2ncc(S(=O)(=O)c3ccc(C)c(Cl)c3)c(=O)[nH]2)cc1 the results were G9a block 5%[59 µM], BAZ2B inh 2%, JMJD2A Tudor 2% and HP1b binding inh 22%[57 µM].
For S=C(c1ccc(-c2ccc(Br)cc2)o1)N1CCOCC1 the results were CtBP-E1A blk inconclusive, Six1-Eya2 inh inconclusive, G9a block 14µM*, BAZ2B inh 28µM*, JMJD2A Tudor 35µM* and HP1b binding inh 25µM*.
For CN(C)C/C(Cl)=C(\Cl)c1ccccc1 the results were CtBP-E1A blk 9, Six1-Eya2 inh -2, G9a block 14µM*, BAZ2B inh 3%, JMJD2A Tudor -34% and HP1b binding inh 39%.
